The structures appear in SMILES notation. Hit rate of the full screen: of about 48,000 compounds, about 13,000 (27%) showed an effect of 50% or more. This is one part of the list.

The assay has as its system Wolbachia pipientis. Briefly: Anti-Wolbachia Cell-Based Screen. Type of assay: functional. As to conditions: 5 µM. On the set-up: scale not given: in the data most compounds retested in dose-response had high values.
For `Cc1oc(-c2ccsc2)nc1CN1CC[C@@H]2CCCC[C@H]2C1`, the “Percent Effect” value is 16.57%.
The figure for `Cc1nc(O)cc(C2CCCN(C(=O)COCc3ccccc3)C2)n1` (stereo unspecified) is 12.86%; for `C[C@@H]1CN(Cc2c[nH]c(CC3CCCC3)n2)CC[C@]1(C)O` it is 8.823%; for `CCN(C)c1ccc(CNC(=O)c2cc(C(N)=O)cs2)cc1F` it is -17.75%.
With `COc1ccc(OC)c(C(O)CN2CCN(c3cccc(C)c3)CC2)c1` (stereo unspecified), the “Percent Effect” value turned out to be 116.6%.
On to `CN(C)S(=O)(=O)N1CC[C@@H]2CN(Cc3cnn(C)c3)C[C@@H]2C1`, for which the “Percent Effect” value is -2.262%.
Then `CC(CNC(=O)c1cccnc1O)Cn1cccn1` (stereo unspecified), with -0.5981%.
Regarding `Cc1cn[nH]c1C1CCCN1Cc1ccc(F)c(F)c1` (stereo unspecified), the “Percent Effect” value worked out at 102.9%.
For `CC(C)CN1CC[C@@H]2[C@@H]1CCN2S(=O)(=O)c1cn(C)cn1.O=C(O)C(F)(F)F`, the “Percent Effect” value is given as 9.969%.
On to `CCn1nc(C(=O)N2CCCC(n3cncn3)C2)ccc1=O` (stereo unspecified), for which the “Percent Effect” value is -5.268%.
Then `COC(=O)C1CCN(C(=O)c2ccc(N(C)S(C)(=O)=O)c(C)c2)CC1`, with -6.417%.
Consider `CCc1cc(N(C)Cc2c(C)nn(C)c2C)n2nccc2n1`, for which the “Percent Effect” value was -6.903%.
Then `CC(C)n1cnnc1CN(C)Cc1cnc(-c2ccccn2)nc1`, with 11.81%; and `CCn1ncc2c1C(COCC1CC1)N(Cc1cnn(C)c1)CC2.O=C(O)C(F)(F)F.O=C(O)C(F)(F)F.O=C(O)C(F)(F)F` (stereo unspecified), with -14.36%; and `Cn1cnc2c1CCN(Cc1cccc(OCC(N)=O)c1)C2`, with -0.9151%.
The figure for `CC(NC(=O)Cc1ccccc1F)(C(N)=O)c1cccc(Cl)c1` (stereo unspecified) is 85.68%; for `O=c1c2ccccc2ncn1Cc1cc(C2CC2)[nH]n1` it is 98.49%; for `O=C(c1ccnc(N2CCOC(c3ccc(Cl)cc3)C2)c1)N1CCCC1` (stereo unspecified) it is 5.063%.
Then `CC(=O)N1CCOCC2(C1)CN(S(C)(=O)=O)CCO2` (stereo unspecified), with -9.255%; and `COc1ccc(S(=O)(=O)Nc2cccnc2-n2cncn2)cc1C`, with -1.49%.
As for `N#Cc1cn(C2CC2)c(=O)n(Cc2cc(-c3cccs3)on2)c1=O`, the “Percent Effect” value is 15.09%.
Then `Cc1ncsc1C(=O)N1CCC(c2ncncc2-c2ccnc(N)c2)C1` (stereo unspecified), with 113.1%; and `Cc1nc(CN2CCN(Cc3cc4n(n3)CCNC4)CC2)cs1`, with -7.4%.
Then `COCC1c2c(cnn2C)CCN1Cc1ccoc1` (stereo unspecified), with -6.273%.
Then `CN1CCN(C[C@@H]2CN(C(=O)CCc3cn[nH]c3)C[C@@H]2CO)CC1`, with -11.62%; and `Cc1noc(CN(C)Cc2ccc3c(c2)OCO3)n1`, with 95.73%.
For the compound `CN1CCN(Cc2cnc3n2CCN(Cc2cccnc2)CC3)CC1.O=C(O)C(F)(F)F.O=C(O)C(F)(F)F.O=C(O)C(F)(F)F`, the “Percent Effect” value is 102.7%.
Regarding `COc1ccc(S(=O)(=O)NC(=O)c2ccccc2F)cc1OC`, the “Percent Effect” value is on record as -11%.
The figure for `Cn1c(Cn2ccnc2)nnc1C1CCCN(CC(C)(C)C)C1` (stereo unspecified) is -0.4988%; for `CN(C)C(=O)CO[C@H]1CN(Cc2ccccc2)[C@@H]2CCCO[C@H]12.O=C(O)C(F)(F)F` it is 0.8065%; for `Cn1cc(NC(=O)CCCc2cccs2)c(=O)n(C)c1=O` it is -5.332%.
Then `O=S(=O)(CCCc1ccccc1)Cc1nnnn1C1CC1`, with -8.499%.
The figure for `Cc1ccc2nc(C3CCN(CC(C)C)CC3)nc(O)c2c1` is 129.6%; for `CCN(CC)S(=O)(=O)N1CCCC(c2cccc(C(=O)O)c2)C1` (stereo unspecified) it is 14.6%; for `C[C@@]1(O)CCN(Cc2cc[nH]n2)C[C@H]1Oc1cccc(F)c1` it is 94.39%.
As for `Cc1nc(C)n(CCNC(=O)C(C)n2ccnc2C(C)C)n1` (stereo unspecified), the “Percent Effect” value was -3.784%.
The figure for `CS(=O)(=O)N1Cc2nccn2CC(CN2CCCC2=O)C1` (stereo unspecified) is -14.04%.
Then `CCN(CC1CN(Cc2ncc[nH]2)CCO1)c1cccnn1` (stereo unspecified), with 4.051%.
The figure for `Cn1cccc(NC(=O)NCc2cccc(CO)c2)c1=O` is -1.059%.
As for `CC(Nc1ccc(CCN2CCOCC2)cc1)C(=O)N(C)CCC#N` (stereo unspecified), the “Percent Effect” value is recorded as 7.396%.
The figure for `CC(C)Cn1cnc(S(=O)(=O)Nc2cccnc2-n2cccn2)c1` is -21.79%; for `COc1ccc(-c2nnc(C(C)N3CCOCC3)o2)cc1` (stereo unspecified) it is 0.5331%.
The figure for `CCc1ccc(C2CCCCCN2Cc2nc(CCOC)no2)o1` (stereo unspecified) is -5.886%; for `Cc1nnc(CN(Cc2ccc(Cl)c(Cl)c2)C2CC2)o1` it is 12.83%.
Then `Cc1cccc(C(C)(C)NC(=O)CCS(C)(=O)=O)c1`, with 2.509%; and `CC(C)(C)CN1CCCC(c2nccnc2Nc2cnccn2)C1` (stereo unspecified), with 141%; and `CN(Cc1ccc(F)cc1)CC1(O)CCCN(CC(C)(C)C)C1=O` (stereo unspecified), with 55.08%.
As to `CCc1nccn1C1CCCN(C(=O)c2ccc3c(c2)OCO3)C1` (stereo unspecified), the “Percent Effect” value came out at 0.5679%.
The figure for `C[C@@H]1CN(C(=O)Nc2cccc(OC(F)F)c2)CC(C(N)=O)O1` (stereo partly specified) is -8.405%; for `CS(=O)(=O)c1ccc(-c2nc(C(=O)N3CCCC3)n3ccccc23)cc1` it is 91.51%.
The figure for `CCn1c(C2CCCN(Cc3cc(F)ccc3OC)C2)nn(C)c1=O` (stereo unspecified) is -8.154%; for `Cc1cnc(CNc2c(F)cccc2-n2cccn2)o1` it is -16.45%; for `O=C(Cc1cn2ccsc2n1)N1CCCC(n2cncn2)C1` (stereo unspecified) it is -11.33%.
Then `Cc1ccc(CN(C)C(=O)c2cccc(NC(N)=O)c2)o1`, with -0.4854%.
As for `Cc1nccn1C1CCCN(C(=O)c2ccc3c(c2)NC(=O)CO3)C1` (stereo unspecified), the “Percent Effect” value worked out at 3.537%.
On to `CCNC(=O)[C@@H]1C[C@H](NC(=O)c2ccc(C)s2)CN1Cc1ccc(C)o1`, for which the “Percent Effect” value is reported as 103.2%.
For the compound `CCCn1c(NC(=O)CNC(=O)OCC)nc2ccccc21`, the “Percent Effect” value is listed as -6.336%.
For the compound `Cn1nccc1-c1nc2c(cc1C(=O)O)CCN(C(=O)C1CC1)CC2.O=C(O)C(F)(F)F`, the “Percent Effect” value is reported as -10.62%.
The figure for `COc1ccccc1[C@@H]1CN(CC(=O)N2CCCCC2)C[C@H]1C(=O)O` is -14.69%.
Then `CCc1c(C(=O)N2CCC3(CCCN(CCO)C3=O)C2)csc1C` (stereo unspecified), with 7.73%; and `CCc1noc(CN2CCCN(C(N)=O)CC2)n1`, with -3.109%; and `Cc1nc(NC2CCCCC2)cc(C2CCCNC2)n1.Cl` (stereo unspecified), with 84.03%.
As for `O=C(O)C(F)(F)F.O=C(c1cccnc1)N1CCc2ncnc(N3CCOCC3)c2CC1`, the “Percent Effect” value is listed as 3.769%.
The figure for `Cc1csc(CNc2cnn(C(C)C)c2)n1` is 2.502%.
In the case of `Cc1cnn(-c2ccc(C(=O)N3CCN(C)CC3C)cc2)c1` (stereo unspecified), the “Percent Effect” value came out at -5.131%.
On to `CC(C)c1nc(CCNC(=O)NCc2ccnc(N(C)C)c2)cs1`, for which the “Percent Effect” value was found to be 6.649%.
Turning to `Cc1cc(C)n(CC(=O)N2CCC(c3ccn4nccc4n3)CC2)n1`, the “Percent Effect” value worked out at 104.2%.
With `CN(Cc1ccco1)C(=O)NCc1nnc2n1CCC2`, the “Percent Effect” value is listed as 1.808%.
Then `FC(F)(F)CCc1ccnc(NCc2csc(N3CCOCC3)n2)n1`, with 9.156%; and `COCCN(C)C[C@@H]1CN(C(=O)c2ccc(SC)cc2)C[C@@H]1CO`, with 113.3%.
The figure for `Cc1cc(=O)n2c(n1)SCC2CC(=O)NCc1cc(-c2ccco2)on1` (stereo unspecified) is 1.39%; for `Cc1nc(CC(=O)N2CCc3nc(-c4cnccn4)nc(O)c3C2)cs1` it is 88.77%.
Regarding `N#Cc1ccc(SCCC(=O)NC(N)=O)cc1`, the “Percent Effect” value is recorded as 0.3622%.
Then `CC(C)c1ccc(-n2ncc(C(=O)N(C)C3CCN(C)CC3)c2N)cc1`, with 117%; and `CC(C)(C)c1nnc(NCC(=O)N2CCc3sccc3C2)s1`, with 0.7468%; and `Cc1ccc(N2CCCN(C(=O)CCC3CCCO3)CC2)nn1` (stereo unspecified), with 87.48%.
Then `CC(C(=O)O)N1CC2(CCC1=O)CCN(C/C=C/c1ccccc1)CC2` (stereo unspecified), with -24.48%.
`CC(C)CCN1Cc2c(C(=O)N3CCCC3)nn(C)c2C1.O=C(O)C(F)(F)F`: the “Percent Effect” value is on record as 4.332%.
Take `O=C(C1CC1)N1CCC2(CC1)CNCc1ccccc12`: the “Percent Effect” value is reported as 1.154%.
The figure for `Cc1ncsc1CCN(C)C(=O)CN1CCOc2ccccc2C1` is 0.429%; for `Cc1noc(NCc2cn(C)nc2-c2ccncc2)n1` it is 86.63%; for `CNC(=O)C1(c2cnccn2)CCCN1C(=O)c1ccccc1F` (stereo unspecified) it is 99.27%.
In the case of `O=S(=O)(NCCc1c[nH]c2cc(F)ccc12)C1CCOC1` (stereo unspecified), the “Percent Effect” value is reported as 22.23%.
The figure for `CCc1ccc(O)c(C(=O)NC2CCN(C(=O)OC)CC2)c1` is 2.941%; for `O=C(NC1CCCC1)c1n[nH]c2c1CNCC2` it is -11.08%.
As for `CC(O)C1CCN(Cc2nccn2CC(F)(F)F)CC1` (stereo unspecified), the “Percent Effect” value came out at -9.918%.
Consider `CCOc1cc(C(=O)N2CCCC(n3cncn3)C2)ccc1C` (stereo unspecified), for which the “Percent Effect” value is given as 31.02%.
As to `O=C1NCC(c2ccc(F)cc2)Cc2[nH]c(CCN3CCCC3)nc21` (stereo unspecified), the “Percent Effect” value is reported as 95.37%.
Then `O=C(CCc1cc(O)no1)N1CCCC(COc2ccccc2F)C1` (stereo unspecified), with -3.381%; and `Clc1ccc2cccnc2c1CN1CCCC1Cn1cncn1` (stereo unspecified), with -9.545%.
The figure for `O=c1c(-c2ccnc(N3CCCC[C@@H]3CO)n2)cnc2sccn12` is 125.6%.
The figure for `COc1cccc(-c2cnc3n2CCC32CCN(S(C)(=O)=O)CC2)c1` is -9.63%.
Consider `O=C(c1cccc(N2CCCC2=O)c1)N1CCCC(n2cncn2)C1` (stereo unspecified), for which the “Percent Effect” value was 0.04653%.
For the compound `COc1ccc2cc(C(=O)N3CCCCC3Cn3cccn3)[nH]c2c1` (stereo unspecified), the “Percent Effect” value was -2.712%.
Take `O=C(CCCc1ccccc1)N1CCCC(n2cncn2)C1` (stereo unspecified): the “Percent Effect” value is 103%.
The figure for `O=C(O)C(F)(F)F.O=C(O)C(F)(F)F.O=C(O)C(F)(F)F.c1cnc(N2CCN(C3CCC[C@@H]4CN(CC5CC5)C[C@H]34)CC2)nc1` (stereo partly specified) is -9.573%.
